Experimental data as given in PubChem BioAssay.
Calls of active or inactive are those of the source.

What was measured:
[1] = tested on: Wnt5a (protein binding on small-molecule microarray); assay: Wnt5a binders on small-molecule microarray, primary screen, biophysical, 635/667 nm fluorescence (AID 1142); settings: 635 nm fluorescence, higher = more signal;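 further: fluorescence read at 667 nm with signal to noise per printed feature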
[2] = cell viability in Huh7 cells, primary screen, cytotoxicity control for HCV replication inhibitor project, CellTiter-Glo luminescence, basal, 48 h (AID 1143); settings: Huh7 HCV replicon, higher = more signal, called active from +8 up or from −8 down;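 further: Huh7 hepatoma cells carrying a hepatitis C replication reporter with no stimulus; test concentration not given here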
[3] = CREB reporter modulators without forskolin, primary screen, cell-based, PC12, CRE-LacZ reporter, unstimulated (AID 1145); settings: no forskolin, luminescence, 4.5 h, higher = more signal, called active from +8 up or from −8 down
[4] = CREB reporter modulators under forskolin, primary screen, cell-based, PC12, CRE-LacZ reporter, forskolin-stimulated (AID 1146); settings: luminescence, 4.5 h, higher = more signal, called active from +8 up or from −8 down;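 further: PC12 cells with 6xCRE LacZ reporter stimulated by forskolin 10 µM; beta-galactosidase reporter signal reflecting CREB driven transcription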
[5] = target: Streptavidin (Streptomyces avidinii) (UniProt P22629); assay: streptavidin binders on small-molecule microarray, primary screen, artefact control for SMM compound annotation, biophysical, 635/667 nm fluorescence (AID 1147); settings: streptavidin binding, higher = more signal;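 further: signal reflects streptavidin binding to arrayed compounds as a control protein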
[6] = small-molecule binders of probe aInhba, primary screen, biochemical, small-molecule microarray, 635/667 nm fluorescence (AID 1148); settings: higher = more signal;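 further: score merges 667nm spot fluorescence with signal-to-noise for antibody binding to printed compounds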
[7] = target: Torsin-1A (Homo sapiens) (UniProt O14656); assay: torsin A binders from cell lysate, primary screen, small-molecule microarray, wild-type, 635/667 nm (AID 1149); settings: COS7 hTOR1A-WT lysate, 635 nm fluorescence, higher = more signal
[8] = target: Torsin-1A (Homo sapiens) (UniProt O14656); assay: small-molecule binders of mutant TOR1A in lysate, primary screen, cell lysate, small-molecule microarray, COS7 lysate, 635/667 nm fluorescence (AID 1150); settings: COS7 hTOR1A mutant lysate, 635 nm fluorescence, higher = more signal;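 further: score pools 667 nm emission and signal to noise measuring lysate protein binding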
[9] = tested on: Sonic hedgehog protein (Shh); assay: small-molecule binders of Shh protein, primary screen, biochemical, small-molecule microarray, 635/667 nm fluorescence (AID 1151); settings: small-molecule microarray binding, 635 nm fluorescence; higher = more signal;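 further: Shh protein binding to compounds spotted on small-molecule microarray slides; score combines spot fluorescence intensity with signal-to-noise across triplicate slides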
[10] = E. coli DRC41 culture turbidity changes, primary screen, E. coli filamentation inducer project, strain DRC41, OD650, 48 h (AID 1152);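 further: E. coli MC1000 strain DRC41 lacking acrAB efflux pump and sulA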; settings: E. coli DRC41 (acrAB sulA), higher = more signal, called active from +8 up or from −8 down
[11] = small-molecule binders of probe aLefty1, primary screen, biochemical, small-molecule microarray, 635/667 nm fluorescence (AID 1153); settings: higher = more signal;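 further: score merges spot fluorescence with signal-to-noise ratio from the scanned slide images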
[12] = PSAC antagonists in infected red cells, primary screen, cell-based, P. falciparum Indochina, OD700, 1 h (AID 1154); settings: P. falciparum Indochina infected RBC osmotic lysis, higher = more signal, called active from +8 up or from −8 down
[13] = PSAC antagonists in infected red cells, primary screen, cell-based, P. falciparum Indochina, OD700, 2 h (AID 1155);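 further: lysis reports solute entry through the parasite surface anion channel PSAC; channel blockers reduce lysis of infected cells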; settings: P. falciparum Indochina infected erythrocytes, osmotic lysis OD700; higher = more signal, called active from +8 up or from −8 down
[14] = osmotic lysis modulators in infected erythrocytes, primary screen, PSAC antagonist project, cell-based, P. falciparum Indochina, OD700, 3 h (AID 1156); settings: higher = more signal, called active from +8 up or from −8 down
[15] = PSAC antagonists in infected red cells, primary screen, cell-based, P. falciparum Indochina, OD700, 18 h (AID 1157); settings: P. falciparum Indochina infected erythrocytes, osmotic lysis OD700, 18 h; higher = more signal, called active from +8 up or from −8 down
[16] = modulators of S6 phosphorylation in cells, primary screen, cell-based, A549, cytoblot, luminescence, serum-stimulated (AID 1158); settings: A549 phospho-S6 cytoblot, 5 h, higher = more signal;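 further: serum-stimulated A549 lung adenocarcinoma cells; signal is phosphorylated S6 detected by cytoblot immunostaining with HRP secondary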
[17] = target: NADPH oxidase 2 (Homo sapiens) (UniProt P04839); assay: NOX2-dependent H2O2 signal modulators, primary screen, NOX inhibitor project, cell-based, HEK293-NOX2, PMA-stimulated, Amplex Red fluorescence (AID 1159); settings: 45 min, higher = more signal, called active from +8 up or from −8 down; further: test concentration not given here
[18] = target: NADPH oxidase 4 (Homo sapiens) (UniProt Q9NPH5); assay: NOX4-dependent H2O2 signal modulators, primary screen, NOX inhibitor project, cell-based, HEK293-NOX4, tetracycline-induced, Amplex Red fluorescence (AID 1160); settings: 45 min, higher = more signal, called active from +8 up or from −8 down
[19] = target: NADPH oxidase 5 (Homo sapiens) (UniProt Q96PH1); assay: NOX5-dependent H2O2 signal modulators, primary screen, NOX inhibitor project, cell-based, HEK293-NOX5, Amplex Red fluorescence (AID 1161); settings: HEK293-NOX5, ionomycin, 45 min, higher = more signal
[20] = A549 cell viability effects, profiling panel, calcein-AM fluorescence, 48 h, basal (AID 1162); settings: higher = more signal; further: test concentration not given here

Sequence of Streptavidin (Streptomyces avidinii) (P22629 whole entry, looked up): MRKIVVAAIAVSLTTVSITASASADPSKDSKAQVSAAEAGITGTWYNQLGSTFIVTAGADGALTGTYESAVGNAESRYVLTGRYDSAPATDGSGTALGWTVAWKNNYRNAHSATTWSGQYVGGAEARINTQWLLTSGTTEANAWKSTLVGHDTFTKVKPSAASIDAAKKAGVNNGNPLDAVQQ
Sequence of NADPH oxidase 4 (Homo sapiens) (Q9NPH5 whole entry, looked up): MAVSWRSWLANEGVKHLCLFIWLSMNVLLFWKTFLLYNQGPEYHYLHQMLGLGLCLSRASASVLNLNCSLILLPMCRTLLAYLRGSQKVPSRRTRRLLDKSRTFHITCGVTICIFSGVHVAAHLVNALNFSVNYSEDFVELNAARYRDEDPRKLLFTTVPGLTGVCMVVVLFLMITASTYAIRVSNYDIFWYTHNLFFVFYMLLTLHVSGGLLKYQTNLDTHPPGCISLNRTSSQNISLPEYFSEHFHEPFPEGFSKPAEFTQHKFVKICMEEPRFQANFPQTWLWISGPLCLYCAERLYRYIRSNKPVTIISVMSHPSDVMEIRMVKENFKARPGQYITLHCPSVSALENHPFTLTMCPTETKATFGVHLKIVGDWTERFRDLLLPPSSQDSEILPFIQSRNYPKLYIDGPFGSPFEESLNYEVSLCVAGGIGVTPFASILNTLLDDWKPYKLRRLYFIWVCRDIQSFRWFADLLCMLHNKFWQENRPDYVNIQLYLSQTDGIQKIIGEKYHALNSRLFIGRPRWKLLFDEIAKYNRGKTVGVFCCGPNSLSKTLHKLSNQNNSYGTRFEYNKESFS
Sequence of NADPH oxidase 5 (Homo sapiens) (Q96PH1 whole entry, looked up): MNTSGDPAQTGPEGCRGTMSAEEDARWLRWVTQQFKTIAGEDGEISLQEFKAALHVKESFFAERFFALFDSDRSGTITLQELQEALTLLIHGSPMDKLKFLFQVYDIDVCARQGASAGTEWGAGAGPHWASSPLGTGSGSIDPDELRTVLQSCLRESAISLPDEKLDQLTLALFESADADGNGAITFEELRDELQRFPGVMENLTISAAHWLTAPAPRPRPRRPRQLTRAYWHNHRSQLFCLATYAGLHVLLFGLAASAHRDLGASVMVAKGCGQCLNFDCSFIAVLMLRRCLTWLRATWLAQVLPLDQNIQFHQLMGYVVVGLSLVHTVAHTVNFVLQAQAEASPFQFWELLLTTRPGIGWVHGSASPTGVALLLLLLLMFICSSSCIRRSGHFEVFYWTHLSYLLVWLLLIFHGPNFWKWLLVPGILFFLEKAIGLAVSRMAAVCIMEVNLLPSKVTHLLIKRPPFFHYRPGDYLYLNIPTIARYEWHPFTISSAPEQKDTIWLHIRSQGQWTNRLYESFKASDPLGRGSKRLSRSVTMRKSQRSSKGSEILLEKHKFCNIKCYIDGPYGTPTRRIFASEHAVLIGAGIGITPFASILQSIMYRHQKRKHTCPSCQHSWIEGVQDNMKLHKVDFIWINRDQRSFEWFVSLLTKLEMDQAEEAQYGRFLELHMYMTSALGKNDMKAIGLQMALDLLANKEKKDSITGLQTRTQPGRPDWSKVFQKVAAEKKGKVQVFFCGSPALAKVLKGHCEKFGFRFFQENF
Sequence of NADPH oxidase 2 (Homo sapiens) (P04839 whole entry, looked up): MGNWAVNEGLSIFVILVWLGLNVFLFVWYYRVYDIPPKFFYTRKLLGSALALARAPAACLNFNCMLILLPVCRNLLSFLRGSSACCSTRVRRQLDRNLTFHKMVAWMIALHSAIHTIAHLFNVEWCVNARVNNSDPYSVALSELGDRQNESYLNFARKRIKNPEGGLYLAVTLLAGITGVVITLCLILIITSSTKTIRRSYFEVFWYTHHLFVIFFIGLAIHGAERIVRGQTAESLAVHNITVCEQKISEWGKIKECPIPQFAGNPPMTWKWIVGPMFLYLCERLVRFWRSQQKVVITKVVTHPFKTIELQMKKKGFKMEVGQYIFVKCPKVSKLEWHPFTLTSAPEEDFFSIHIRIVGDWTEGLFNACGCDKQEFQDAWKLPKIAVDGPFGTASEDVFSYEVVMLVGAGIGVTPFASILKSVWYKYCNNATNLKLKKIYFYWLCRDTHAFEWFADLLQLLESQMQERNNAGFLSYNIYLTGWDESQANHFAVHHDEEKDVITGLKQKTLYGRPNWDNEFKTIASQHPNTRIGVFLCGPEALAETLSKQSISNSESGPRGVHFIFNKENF
Sequence of Torsin-1A (Homo sapiens) (O14656 whole entry, looked up): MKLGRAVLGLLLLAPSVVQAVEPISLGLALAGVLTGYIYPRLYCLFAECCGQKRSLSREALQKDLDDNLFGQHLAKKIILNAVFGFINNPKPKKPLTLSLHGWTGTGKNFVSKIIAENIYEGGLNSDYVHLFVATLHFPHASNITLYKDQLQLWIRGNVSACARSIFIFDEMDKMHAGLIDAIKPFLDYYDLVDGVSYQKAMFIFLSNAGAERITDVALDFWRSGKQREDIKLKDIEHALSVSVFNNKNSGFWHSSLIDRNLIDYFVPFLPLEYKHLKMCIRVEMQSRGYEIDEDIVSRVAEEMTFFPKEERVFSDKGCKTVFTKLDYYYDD

In the case of CO[C@H]1O[C@H](CO)[C@@H](OC(=O)CCc2ccccc2)[C@@H]2OC(=O)[C@H](Cc3ccccc3)C/C=C/C[C@@H](Cc3ccccc3)C(=O)O[C@@H]12, the composite z-score [1] is reported as -0.221, the z-score [2] is reported as -3.09 (inactive) and the z-score [3] is reported as -0.552 (inactive). For the same molecule, the z-score [4] was -1.18 (inactive), the composite z-score [5] was -0.804 and the composite z-score [6] was -0.179. For the same molecule, the composite z-score [7] was 0.0387, the composite z-score [8] was 0.0489 and the composite z-score [9] was -0.214. The z-score [10] was 2.35 (inactive), the composite z-score [11] was -0.243 and the z-score [12] was 6.07 (inactive). The z-score [13] was 0.389 (inactive), the z-score [14] was -1.06 (inactive) and the z-score [15] was -1.83 (inactive). For the same molecule, the z-score [16] was 0.939, the z-score [17] was 1.59 (inactive) and the z-score [18] was 1.26 (inactive). For the same molecule, the z-score [19] was 0.751 and the z-score [20] was 1.38.
In the case of NCCCCCCNC(=O)[C@@H]1C[C@@H]2C(=O)N[C@@H](Cc3ccccc3)C(=O)N2[C@@H]1c1ccc(O)cc1, the composite z-score [1] is reported as 0.0167, the z-score [2] is reported as -0.136 (inactive) and the z-score [3] is reported as 1.52 (inactive). The z-score [4] was -1.12 (inactive), the composite z-score [5] was 0.91 and the composite z-score [6] was 0.229. The composite z-score [7] was 0.104, the composite z-score [8] was 0.416 and the composite z-score [9] was 0.507. The z-score [10] was 0.717 (inactive), the composite z-score [11] was 0.443 and the z-score [12] was 3.47 (inactive). For the same molecule, the z-score [13] was 0.374 (inactive), the z-score [14] was -6.59 (inactive) and the z-score [15] was 0.276 (inactive). The z-score [16] was -0.118, the z-score [17] was 1.18 (inactive) and the z-score [18] was 1.3 (inactive). It also gave a z-score [19] of 0.846 and a z-score [20] of 0.987.
With O=C(NO)[C@]1(Cc2ccccc2)N=C(c2ccc(OCCCO)cc2)O[C@@H]1c1ccccc1 the composite z-score [1] was -0.229, the z-score [2] was -1.7 (inactive) and the z-score [3] was 3.01 (inactive). The z-score [4] was -1.91 (inactive), the composite z-score [5] was -0.585 and the composite z-score [6] was -0.0782. The composite z-score [7] was -0.427, the composite z-score [8] was 0.411 and the composite z-score [9] was -0.351. For the same molecule, the z-score [10] was 3.88 (inactive), the composite z-score [11] was 0.0278 and the z-score [12] was 15 (active). The z-score [13] was 0.971 (inactive), the z-score [14] was -0.479 (inactive) and the z-score [15] was -0.21 (inactive). For the same molecule, the z-score [16] was 2.81, the z-score [17] was 0.709 (inactive) and the z-score [18] was 0.551 (inactive). It also gave a z-score [19] of 2.06 and a z-score [20] of 1.86.
In the case of CC(C)(C)OC(=O)CC[C@]1(C(=O)NCc2ccccc2)COC(c2ccc(OCCCO)cc2)=N1, the composite z-score [1] is reported as 0.433, the z-score [2] is reported as -1.47 (inactive) and the z-score [3] is reported as 1.7 (inactive). The z-score [4] was -1.32 (inactive), the composite z-score [5] was 0.74 and the composite z-score [6] was -0.0308. It also gave a composite z-score [7] of -0.208, a composite z-score [8] of 1.11 and a composite z-score [9] of -0.743. The z-score [10] was 2.02 (inactive), the composite z-score [11] was 0.0738 and the z-score [12] was 18.7 (active). The z-score [13] was 1.92 (inactive), the z-score [14] was 1.99 (inactive) and the z-score [15] was -1.39 (inactive). The z-score [16] was 0.719, the z-score [17] was 0.117 (inactive) and the z-score [18] was 0.804 (inactive). The z-score [19] was -1.01 and the z-score [20] was 0.661.
With COC(=O)C1=CC(c2ccc(CO)cc2)=CC(C2CC2)N(C)C=C1C(=O)OC (stereo not given) the composite z-score [1] was 0.138, the z-score [2] was -3.85 (inactive) and the z-score [3] was -0.195 (inactive). For the same molecule, the z-score [4] was -1.75 (inactive), the composite z-score [5] was 0.226 and the composite z-score [6] was 0.203. It also gave a composite z-score [7] of -0.017, a composite z-score [8] of 1.04 and a composite z-score [9] of -0.154. The z-score [10] was 2.75 (inactive), the composite z-score [11] was 0.223 and the z-score [12] was 7.02 (inactive). For the same molecule, the z-score [13] was 0.548 (inactive), the z-score [14] was -2.7 (inactive) and the z-score [15] was -0.382 (inactive). The z-score [16] was 3.99, the z-score [17] was -1.7 (inactive) and the z-score [18] was -0.0178 (inactive). The z-score [19] was -1.69 and the z-score [20] was 0.981.
For C=CCN1C(=O)[C@@]2(O[C@@H](CCn3cc(CCO)nn3)[C@H]([Si](C)(C)c3ccc(OC)cc3)[C@H]2C)c2cc(NC(=O)c3ccc(OC)cc3)ccc21, the composite z-score [1] was 0.315, the z-score [2] was -2.79 (inactive) and the z-score [3] was 12.8 (active). For the same molecule, the z-score [4] was -2.29 (inactive), the composite z-score [5] was 0.441 and the composite z-score [6] was 0.0497. It also gave a composite z-score [7] of 0.558, a composite z-score [8] of 0.437 and a composite z-score [9] of 1.4. For the same molecule, the z-score [10] was 0.596 (inactive), the composite z-score [11] was 0.0789 and the z-score [12] was 12.1 (active). For the same molecule, the z-score [13] was 2.03 (inactive), the z-score [14] was 1.1 (inactive) and the z-score [15] was 0.742 (inactive). The z-score [16] was 0.157, the z-score [17] was -0.282 (inactive) and the z-score [18] was 1.45 (inactive). For the same molecule, the z-score [19] was 0.367 and the z-score [20] was -0.0183.
For C=CCNC(=O)[C@@H]1[C@H]2C(=O)O[C@H](c3ccccc3)[C@H](c3ccccc3)N2[C@H](c2ccc(O)cc2)[C@@]12C(=O)Nc1ccc(C#Cc3ccc(OC)cc3)cc12, the composite z-score [1] was 0.212, the z-score [2] was -4.8 (inactive) and the z-score [3] was -0.0784 (inactive). The z-score [4] was -1.25 (inactive), the composite z-score [5] was 1.16 and the composite z-score [6] was 0.0228. For the same molecule, the composite z-score [7] was 0.248, the composite z-score [8] was 0.286 and the composite z-score [9] was 0.551. For the same molecule, the z-score [10] was 2.73 (inactive), the composite z-score [11] was 0.159 and the z-score [12] was 1.27 (inactive). For the same molecule, the z-score [13] was -0.224 (inactive), the z-score [14] was 0.375 (inactive) and the z-score [15] was -0.957 (inactive). The z-score [16] was 0.98, the z-score [17] was 1.35 (inactive) and the z-score [18] was 1.23 (inactive). The z-score [19] was 0.0881 and the z-score [20] was -0.629.
With CCOC(=O)C[C@H]1[C@H](OC(=O)c2ccc(C(=O)c3ccccc3)cc2)[C@@H](NC(=O)Cc2ccc(OC)cc2)c2cc(OCCCO)ccc2N1C(=O)Cc1ccc(OC)cc1 the composite z-score [1] was 0.296, the z-score [2] was -0.69 (inactive) and the z-score [3] was 2.14 (inactive). For the same molecule, the z-score [4] was -0.899 (inactive), the composite z-score [5] was 0.598 and the composite z-score [6] was -0.122. It also gave a composite z-score [7] of 0.226, a composite z-score [8] of 0.413 and a composite z-score [9] of 0.697. The z-score [10] was 1.89 (inactive), the composite z-score [11] was 0.357 and the z-score [12] was 4.37 (inactive). For the same molecule, the z-score [13] was -0.625 (inactive), the z-score [14] was 0.0901 (inactive) and the z-score [15] was -1.14 (inactive). For the same molecule, the z-score [16] was 1, the z-score [17] was 0.676 (inactive) and the z-score [18] was 0.79 (inactive). For the same molecule, the z-score [19] was 1.52 and the z-score [20] was 2.13.
In the case of CC(C)C(=C=CC[C@@H](O)c1ccc(CO)o1)CCO, the composite z-score [1] is reported as 0.502, the z-score [2] is reported as -0.105 (inactive) and the z-score [3] is reported as 0.681 (inactive). For the same molecule, the z-score [4] was -1.82 (inactive), the composite z-score [5] was -0.294 and the composite z-score [6] was -0.0986. The composite z-score [7] was 1.65, the composite z-score [8] was 0.289 and the composite z-score [9] was 1.48. For the same molecule, the z-score [10] was 1.38 (inactive), the composite z-score [11] was -0.147 and the z-score [12] was 1.95 (inactive). The z-score [13] was 0.236 (inactive), the z-score [14] was 0.311 (inactive) and the z-score [15] was 0.0124 (inactive). For the same molecule, the z-score [16] was -0.109, the z-score [17] was 1.62 (inactive) and the z-score [18] was 1.64 (inactive). The z-score [19] was 1.49 and the z-score [20] was 2.76.
